This is a sample that favours compounds with a hit; in the whole collection about 7.2% have one here.
A1 inh – inhibitors of the anti-apoptotic protein A1, read as caspase activation | MEF A1-2A-BIM cells, Caspase-Glo 3/7 luminescence, 3 h; percent of clofoctol response, vehicle zero | caspase activation, % (no concentration beside the values) | actives 0.066% (n = 330,000);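 active = over half of replicate activation scores above 10%, or exactly half above 10 with the replicate mean above 10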
ALR H2O2 inh – human ALR oxidase inhibition via reduced H2O2; purified ALR, DTT oxidation, H2O2 HRP-luminol luminescence; inhibition, % (no concentration beside the values); actives 3.8% (n = 290,000); P55789; AID 485317;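 active = mean replicate inhibition above about 79%, with every replicate also reaching it, limit read from the data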
AHR act – human AHR activation. P35869. AHR-responsive luciferase reporter cells, luminescence. activation, % at 5 µM. actives 2.5% (n = 320,000). AID 2796; in the data active = activation above about 47%;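 note: 0% = vehicle wells and 100% = reference agonist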
Target sequence (P35869 whole entry, looked up): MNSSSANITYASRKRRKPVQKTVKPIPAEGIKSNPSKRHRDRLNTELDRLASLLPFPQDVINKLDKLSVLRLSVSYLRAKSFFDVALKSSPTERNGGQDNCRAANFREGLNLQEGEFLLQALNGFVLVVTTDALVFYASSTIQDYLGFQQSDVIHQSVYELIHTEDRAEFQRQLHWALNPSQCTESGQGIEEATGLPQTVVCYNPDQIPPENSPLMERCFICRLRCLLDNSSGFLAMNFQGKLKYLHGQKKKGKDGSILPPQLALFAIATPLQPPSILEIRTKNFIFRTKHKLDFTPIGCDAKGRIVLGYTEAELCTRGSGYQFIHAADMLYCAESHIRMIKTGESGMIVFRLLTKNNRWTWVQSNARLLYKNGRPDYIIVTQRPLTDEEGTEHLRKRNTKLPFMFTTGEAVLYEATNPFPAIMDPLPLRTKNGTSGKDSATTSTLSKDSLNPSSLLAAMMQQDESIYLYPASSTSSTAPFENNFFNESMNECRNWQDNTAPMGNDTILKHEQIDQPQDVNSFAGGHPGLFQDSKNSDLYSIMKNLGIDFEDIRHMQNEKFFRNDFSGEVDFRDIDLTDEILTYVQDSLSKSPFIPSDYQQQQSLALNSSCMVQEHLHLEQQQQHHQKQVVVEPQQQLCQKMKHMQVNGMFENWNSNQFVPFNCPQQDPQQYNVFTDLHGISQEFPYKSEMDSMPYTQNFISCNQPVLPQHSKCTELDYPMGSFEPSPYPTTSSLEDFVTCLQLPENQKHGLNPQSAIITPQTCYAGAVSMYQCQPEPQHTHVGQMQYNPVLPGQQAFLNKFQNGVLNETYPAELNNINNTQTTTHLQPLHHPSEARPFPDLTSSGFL
Efflux pump mplx – blocks antifungal efflux pumps in multiplex yeast assay. S. cerevisiae Candida pump triplex, Nile Red efflux. inhibition, % at 10 µM. actives 0.44% (n = 330,000);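 active = plate passing quality check with inhibition over a set limit, or well fluorescence over plate mean plus 4 SD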;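 note: Nile Red retained in pooled yeast measured as flow cytometry median fluorescence; 0% = buffer negative control and 100% = Enniatin B positive control; higher means more Nile Red kept so more efflux inhibition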
Mot1-301 SUMO – inhibitors of SUMOylation pathway: yeast Mot1-301 growth rescue. S. cerevisiae Mot1-301 growth rescue, ATP luminescence, 38.5C; percent above DMSO median, 100 means doubled. growth rescue, % at 18.8 µM. actives 1% (n = 320,000). AID 2716;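 active = every valid replicate shows activation above 250% relative to neutral control wells; inactive = the rest, any valid replicate at or below 250%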;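 note: OY570 slx delta 5 strain wells were the positive control but not used for scaling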
VLA-4 inh – inhibition in a human VLA-4 binding assay. P13612. VLA-4 expressing cells, ligand binding flow cytometry. inhibition, % (about 7 µM as worked out from the volumes in the protocol). actives 0.2% (n = 330,000). AID 2557; in the data active = inhibition above about 50%
Numbers without * were called inactive; . = no result given.

SMILES	A1 inh	ALR H2O2 inh	AHR act	Efflux pump mplx	Mot1-301 SUMO	VLA-4 inh
O=Cc1c(N2CCN(c3ccccc3)CC2)nc2ccccn2c1=O	0.0	98.6*	3.5	-0.1	-4.2	10.4
Cc1ccc([N+](=O)[O-])cc1NC(=O)c1ccc(C(C)(C)C)cc1	-0.6	-9.6	71.2*	0.1	1.3	24.2
CC(C)Cc1nnc(NC(=O)C2CCN(C(=O)c3ccc(F)cc3)CC2)s1	0.0	.	-2.6	0.2	-3.8	4.3
CCN(CC)S(=O)(=O)c1ccc(NC(=O)c2c(-c3ccccc3)noc2C)cc1	1.0	93.2*	-1.0	-0.2	0.7	3.5
COc1ccc(C(=O)CSc2n[nH]c(C)n2)cc1[N+](=O)[O-]	0.3	82.3*	7.0	-0.2	10.2	-8.4
O=C(NNC(=S)NC(=O)c1ccc(Br)cc1)c1cccc([N+](=O)[O-])c1	-0.6	98.6*	53.4*	0.4	-17.8	23.7
O=C(NCc1ccccc1)c1c[nH]c2cc3c(cc2c1=O)OCCO3	1.3	13.8	77.2*	0.0	16.3	-11.4
CCCCc1c(O)nc(SCC(=O)Nc2ccc3c(c2)CCC3)[nH]c1=O	0.4	98.8*	10.3	0.0	-8.1	0.0
Cc1cccc(NC(=O)CN2CCN(C(=O)c3oc4c(Cl)cccc4c3C)CC2)c1C	-0.1	1.8	36.7	0.2	108.2	4.6
CC(C)(C)c1csc(NC(=O)c2c(F)c(F)c(F)c(F)c2F)n1	0.7	97.7*	1.6	-0.1	-13.0	8.1
COc1ccccc1/C=C/C=N/n1c(-c2n[nH]c3c2CCC3)n[nH]c1=S	-0.2	4.6	55.0*	0.2	1.2	3.7
Cc1ccc(C(=O)Nc2cccc([N+](=O)[O-])c2)cc1S(=O)(=O)Nc1ccc(C(=O)O)cc1	-1.8	82.2*	-2.6	0.0	36.6	-9.9
CCCCNC(=O)[C@H]1C[C@H]1[C@@H](O)[C@H](CO)NC(=O)[C@H](Cc1ccccc1)NC(=O)OC(C)(C)C	0.3	0.2	-2.5	0.0	1.2	-12.3
N=C1c2ccccc2CN1NC(=O)c1cccc(S(=O)(=O)N2CCCC2)c1	0.4	-1.2	4.7	0.2	-5.2	6.8
COc1ccc2[nH]cc(C(=O)CN3CCCC(C)C3)c2c1 (stereo not given)	-0.2	-6.9	1.2	0.1	-6.5	-2.3
Cc1ccc(C)c(NC2CCCCC2NS(=O)(=O)c2ccccc2)c1 (stereo not given)	1.2	56.7	2.2	0.1	-2.6	0.9
Cc1ccc(Nc2cc(C)nc3ncnn23)cc1	0.0	-4.6	5.6	0.0	-15.0	0.2
CCn1c(CCC(=O)Nc2ccccc2F)nnc1SCC(=O)Nc1ccc(OC)cc1	0.7	-1.2	2.7	0.2	4.7	11.2
Cc1cccc(/C=N\NC(=O)c2sccc2-n2cccc2)c1	0.3	4.6	63.7*	0.5	688.7	2.5
CN(C)CCCNC(=S)Nc1ccc(Oc2ccccc2)cc1	-0.2	92.9*	-2.1	0.0	-10.7	4.6
O=C(CSc1nc(O)cc(=O)n1-c1ccccc1)c1ccc(Br)cc1	0.5	98.3*	-0.2	0.2	0.4	15.0
Cc1ccc(-c2csc3ncnc(N4CCN(C(=O)c5ccco5)CC4)c23)cc1	-1.4	4.8	-1.3	0.1	35.5	-12.4
O=C(NNS(=O)(=O)c1ccc(F)cc1)c1cc2ccccc2cc1O	-0.7	98.4*	1.0	-0.5	-13.2	-7.8
COc1ccccc1-c1cc(-c2cc(Cl)ccc2O)n[nH]1	-2.0	-5.1	32.4	-0.3	-5.3	-68.4
O=C(CN1CCCC1)N1CCCC(c2ccc(F)cc2)c2ccc(F)cc21 (stereo not given)	0.6	-13.9	0.0	-0.2	-3.8	-4.2
SMILES	A1 inh	ALR H2O2 inh	AHR act	Efflux pump mplx	Mot1-301 SUMO	VLA-4 inh
Cc1noc(NS(=O)(=O)c2ccc(NC(=O)CSc3n[nH]c(-c4ccccc4)n3)cc2)c1C	-1.3	11.8	-3.4	-0.1	128.8	9.4
O=c1[nH]c2ccc(S(=O)(=O)Nc3ccccc3O)cc2[nH]1	0.3	92.7*	4.6	0.0	-11.1	-46.5
COc1ccc2c(c1OC)C(=O)N1N=C(c3ccc(Cl)cc3)CC21 (stereo not given)	0.0	0.1	12.9	0.0	7.9	17.6
CC(C)CCN(CC(=O)NC(C)(C)C)C(=O)C(=O)Nc1ccc2c(c1)OCCO2	0.8	-1.0	1.9	0.0	-4.7	12.1
N#CCCn1c(SCC(=O)Nc2ccc(N3CCOCC3)cc2)nc2ccccc21	0.4	98.8*	10.2	-0.4	-5.5	-5.1
CSc1ccccc1C(=O)Nc1cc(C)cc(C)c1	1.1	-2.0	17.7	-0.1	9.7	2.9
Cc1cnc(C(=O)OCC(=O)Nc2ccc(Br)cc2F)cn1	-0.8	-2.5	0.0	-0.4	-5.5	-11.3
COc1ccc2sc(-c3ccc(N(C)C)cc3)c(C#Cc3cncn3C)c2c1	-0.8	-23.9	71.2*	0.2	-4.1	4.3
CC1(C)OC(=O)N(c2ccccc2)C12C=Cc1c(ccc3ccccc13)O2 (stereo not given)	-0.2	-2.4	4.0	0.1	273.9*	-20.1
Cc1ccc(C(=O)NC(=S)NNC(=O)c2ccccc2[N+](=O)[O-])cc1	0.8	98.7*	19.2	-0.1	260.9	20.1
CCN(CC(=O)c1c(N)n(C)c(=O)n(C)c1=O)c1cccc2ccccc12	1.5	13.8	50.0*	0.1	-8.6	5.0
COc1ccc(Cl)cc1NC(=O)NCc1ccccn1	0.9	1.4	5.3	0.0	15.9	5.0
CN1N=C2c3ccccc3CCC2C1c1ccc(Cl)cc1 (stereo not given)	-0.8	-15.1	66.5*	-0.1	52.5	8.2
O=C(Nc1ncc2c(n1)-c1ccccc1OC2)c1ccc(F)cc1	-0.6	1.0	55.5*	0.2	-18.3	2.0
c1ccc(-[n+]2nc(Nc3cccc4ccccc34)sc2-c2c3ccccc3cc3ccccc23)cc1	0.4	33.0	62.3*	-0.2	-3.7	1.6
CC(C)CN1CCN=C1N(C)C	-0.1	-17.1	2.9	0.1	17.8	25.6
CC(C)Cn1c(N)c(C(=O)COC(=O)c2ccccc2C(=O)c2ccccc2)c(=O)n(C)c1=O	-1.1	0.0	-1.3	0.1	15.6	4.0
COc1ccc2[nH]c(C)c(CCN3C(=O)C4C5C=CC(C5)C4C3=O)c2c1 (stereo not given)	-0.1	96.3*	25.2	0.6	2.3	4.9
COc1ccc(/C=N/NC(=O)c2nnn(-c3nonc3N)c2CN(C)C2CCCCC2)cc1	0.1	4.1	4.0	0.3	-12.2	-4.4
C(=N\Nc1ccc(-n2ccnc2)nn1)/c1ccccc1	0.3	.	26.9	0.4	-22.2	12.3
CCN(C(=O)CSc1cccc[n+]1[O-])C1CCCCC1	0.0	-0.4	-0.1	0.0	-16.6	-5.5
CCOC(=S)SCc1cn2ccccc2n1	0.0	97.8*	1.5	0.1	-5.5	-0.7
CN(C)CCNC(=O)/C(=N\O)c1ccccn1	1.4	-12.6	-2.3	-0.1	15.2	5.1

Screening results (PubChem BioAssay)
